The values below come from PubChem BioAssay (Tox21).

Where “and” joins values, the source holds several entries; their conditions need not be identical. Identical values can stand only once. Inconclusive results are not listed. Some structures have more than one record in an assay (separate samples or runs), and their calls can disagree. Calls of active or inactive are those of the source. Unless noted, calls come from the whole dose curve; as a rule, active = well fitted curve in the direction sought with a large enough effect in the repeat runs; inconclusive = weak or mixed curves; inactive = no such curve, though single readings can be large; an effect the other way counts as inactive or inconclusive.

Assay [1] can be described thus: qHTS assay to identify small molecule antagonists of the thyroid receptor (TR) signaling pathway (AID 743065). Note: series mostly up to about 70 µM; nearly all actives have a fitted effect of over 55% in size. Summed up: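 GH3.TRE-Luc rat pituitary cells (two TREs driving luciferase) were dosed with compound, then stimulated with 1 nM T3 (final) for 23.5 h at 37 C. ONE-Glo luminescence was the read-out, with CellTiter-Fluor fluorescence as the cytotoxicity counter-screen.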
(In general: In qHTS, concentration-response curves come from the screen itself.)

Assay [2] relates to thyroid hormone receptor (rat, GH3 cells). Nature of the assay: qHTS assay to identify small molecule agonists of the thyroid receptor (TR) signaling pathway (AID 743066; calls by dose curve).
In assay [3] the target is Estrogen receptor (Homo sapiens) (UniProt P03372). Nature of the assay: qHTS assay to identify small molecule antagonists of the estrogen receptor alpha (ER-alpha) signaling pathway (AID 743069; active = well fitted curve in the direction sought with a large enough effect in the signal ratio in the repeat runs, not every such curve was filed as active; the % refers to the signal ratio). Summed up:
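Reporter cells (ER-alpha-bla, HEK293 background) are conditioned overnight in stripped-serum medium (2% charcoal-stripped FBS). Compound and 17beta-estradiol exposure runs 18 hr at 37C, 5% CO2.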

A short description of assay [4]: qHTS assay to identify small molecule antagonists of the estrogen receptor alpha (ER-alpha) signaling pathway - cell viability counter screen (AID 743074; calls by dose curve;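 note: HEK293 cells carrying ER-alpha-UAS-bla reporter stimulated with 17beta-estradiol; nearly all actives have a fitted effect of over 45% in size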).
In assay [5] the target is Estrogen receptor (Homo sapiens) (UniProt P03372). The assay is described as follows: qHTS assay to identify small molecule agonists of the estrogen receptor alpha (ER-alpha) signaling pathway (AID 743075; calls by dose curve;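 note: HEK293 GripTite cells with ER-alpha and UAS-driven beta-lactamase reporter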).
For assay [6] the target is unchanged. Nature of the assay: qHTS assay to identify small molecule agonists of the estrogen receptor alpha (ER-alpha) signaling pathway using the BG1 cell line (AID 743079). Note: nearly all actives have a fitted effect of over 20% in size. Note: potency is the fitted concentration of half-maximal effect.
Assay [7] in a line: qHTS assay to identify small molecule antagonists of the estrogen receptor alpha (ER-alpha) signaling pathway using the BG1 cell line (AID 743080; calls by dose curve;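 note: BG1 cells stimulated with 17beta-estradiol alongside compound; nearly all actives have a fitted effect of over 25% in size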; note: potency is the fitted concentration of half-maximal effect). Summed up: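 BG1-Luc-4E2 cells (endogenous full-length ER-alpha, stable 4×ERE-luciferase) were starved 5 days in phenol-red-free medium with 10% charcoal-stripped FBS, plated 24 h, then given compound plus 17beta-estradiol for 21.5 h at 37 C; ONE-Glo luminescence read after 30 min.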

Assay [8] is described as follows: qHTS assay to identify small molecule antagonists of the estrogen receptor alpha (ER-alpha) signaling pathway using the BG1 cell line - cell viability counter screen (AID 743081).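 Note: compound given together with 17beta-estradiol as the ER stimulus; series mostly up to about 70 µM; nearly all actives have a fitted effect of over 45% in size.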
In the next assay the target is Aromatase (Homo sapiens) (UniProt P11511). Nature of the assay: qHTS assay to identify aromatase inhibitors (AID 743083). Note: series mostly up to about 70 µM; nearly all actives have a fitted effect of over 55% in size.
The nature of assay [9]: qHTS assay to identify aromatase inhibitors - cell viability counter screen (AID 743084).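 Note: cells stimulated with testosterone during compound exposure; nearly all actives have a fitted effect of over 55% in size.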
Assay [10] in a line: qHTS assay to identify small molecule that activate the aryl hydrocarbon receptor (AhR) signaling pathway - cell viability counter screen (AID 743086).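 Note: HepG2 liver cells carrying the AhR DRE luciferase reporter; series mostly up to about 70 µM; nearly all actives have a fitted effect of over 45% in size.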 Summed up:
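HepG2-AhR-luc (HG2L7.5c1) cells, 4000/well, treated 24 h at 37 C with compound; viability measured as CellTiter-Fluor fluorescence after 30 min in the same wells as the luciferase read.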

The target of assay [11] is Peroxisome proliferator-activated receptor gamma (Homo sapiens) (UniProt P37231). The assay is described as follows: qHTS assay to identify small molecule agonists of the peroxisome proliferator-activated receptor gamma (PPARg) signaling pathway (AID 743094; active = well fitted activation curve with a large enough effect in the signal ratio in the repeat runs, not every such curve was filed as active; the % refers to the signal ratio). Summed up: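 Following 5 h plating at 37C, PPARg-bla HEK293H cells receive compound or DMSO for 17 h; fluorescence intensity is recorded after LiveBLAzer B/G loading for 1 h at room temperature.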

For assay [12], the target named is Aryl hydrocarbon receptor (Homo sapiens) (UniProt P35869). Nature of the assay: qHTS assay to identify small molecule that activate the aryl hydrocarbon receptor (AhR) signaling pathway (AID 743085).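 For activation: HG2L7.5c1 human HepG2 liver cells with stably integrated DRE-driven firefly reporter; series mostly up to about 70 µM.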 Note: nearly all actives have a fitted effect of over 15% in size. Note: potency is the fitted concentration of half-maximal effect. Summed up: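 Compounds were tested in HepG2 hepatocellular carcinoma cells harbouring a stably integrated luciferase gene under control of 20 DREs. Increased reporter signal after 24 h treatment at 37C was taken as AhR activation.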

Assay [13] is described as follows: qHTS assay to identify small molecule antagonists of the thyroid receptor (TR) signaling pathway - cell viability counter screen (AID 743064). Note: nearly all actives have a fitted effect of over 50% in size. Summed up:
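Rat GH3 pituitary tumor cells stably expressing two TR response elements driving luciferase were plated, rested 4 h, then dosed with library compounds and T3 (1 nM final). After 23.5 h at 37 °C, CellTiter-Fluor was added for 30 min and fluorescence recorded.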

Sequence of Aromatase (Homo sapiens) (P11511 whole entry, looked up): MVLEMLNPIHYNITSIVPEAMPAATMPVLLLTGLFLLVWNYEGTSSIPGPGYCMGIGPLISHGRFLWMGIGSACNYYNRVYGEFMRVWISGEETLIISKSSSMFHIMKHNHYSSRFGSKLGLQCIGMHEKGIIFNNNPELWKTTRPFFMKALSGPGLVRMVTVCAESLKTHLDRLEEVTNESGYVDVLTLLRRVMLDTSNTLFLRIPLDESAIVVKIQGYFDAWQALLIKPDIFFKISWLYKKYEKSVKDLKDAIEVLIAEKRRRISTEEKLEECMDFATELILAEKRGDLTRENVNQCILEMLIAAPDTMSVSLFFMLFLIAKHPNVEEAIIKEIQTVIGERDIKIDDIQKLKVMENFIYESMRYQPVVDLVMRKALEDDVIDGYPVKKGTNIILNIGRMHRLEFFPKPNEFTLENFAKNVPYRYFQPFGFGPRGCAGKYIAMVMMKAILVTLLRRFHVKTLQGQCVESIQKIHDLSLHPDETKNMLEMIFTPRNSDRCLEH
Sequence of Aryl hydrocarbon receptor (Homo sapiens) (P35869 whole entry, looked up): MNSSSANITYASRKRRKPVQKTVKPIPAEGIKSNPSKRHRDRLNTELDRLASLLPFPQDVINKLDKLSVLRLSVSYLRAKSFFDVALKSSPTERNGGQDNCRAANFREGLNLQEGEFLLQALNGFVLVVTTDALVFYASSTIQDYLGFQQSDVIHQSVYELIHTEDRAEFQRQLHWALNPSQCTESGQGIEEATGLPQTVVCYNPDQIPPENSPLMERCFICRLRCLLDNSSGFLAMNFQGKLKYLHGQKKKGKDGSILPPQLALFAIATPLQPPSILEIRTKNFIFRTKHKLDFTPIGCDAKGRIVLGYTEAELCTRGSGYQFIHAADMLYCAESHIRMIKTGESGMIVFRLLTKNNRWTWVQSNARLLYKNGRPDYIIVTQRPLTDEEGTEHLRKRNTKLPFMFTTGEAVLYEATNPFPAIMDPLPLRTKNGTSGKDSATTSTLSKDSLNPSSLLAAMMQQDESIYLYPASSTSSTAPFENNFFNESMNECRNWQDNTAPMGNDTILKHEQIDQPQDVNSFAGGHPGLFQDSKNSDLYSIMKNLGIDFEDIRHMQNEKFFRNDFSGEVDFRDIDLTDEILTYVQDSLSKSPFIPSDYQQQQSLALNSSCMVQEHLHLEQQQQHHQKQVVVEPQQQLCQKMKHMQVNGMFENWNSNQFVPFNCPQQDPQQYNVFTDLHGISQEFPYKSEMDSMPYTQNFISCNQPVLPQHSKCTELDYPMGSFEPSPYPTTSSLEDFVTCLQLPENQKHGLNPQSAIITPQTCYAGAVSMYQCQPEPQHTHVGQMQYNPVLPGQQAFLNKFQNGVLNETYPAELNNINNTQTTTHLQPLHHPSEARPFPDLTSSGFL
Sequence of Estrogen receptor (Homo sapiens) (P03372 whole entry, looked up): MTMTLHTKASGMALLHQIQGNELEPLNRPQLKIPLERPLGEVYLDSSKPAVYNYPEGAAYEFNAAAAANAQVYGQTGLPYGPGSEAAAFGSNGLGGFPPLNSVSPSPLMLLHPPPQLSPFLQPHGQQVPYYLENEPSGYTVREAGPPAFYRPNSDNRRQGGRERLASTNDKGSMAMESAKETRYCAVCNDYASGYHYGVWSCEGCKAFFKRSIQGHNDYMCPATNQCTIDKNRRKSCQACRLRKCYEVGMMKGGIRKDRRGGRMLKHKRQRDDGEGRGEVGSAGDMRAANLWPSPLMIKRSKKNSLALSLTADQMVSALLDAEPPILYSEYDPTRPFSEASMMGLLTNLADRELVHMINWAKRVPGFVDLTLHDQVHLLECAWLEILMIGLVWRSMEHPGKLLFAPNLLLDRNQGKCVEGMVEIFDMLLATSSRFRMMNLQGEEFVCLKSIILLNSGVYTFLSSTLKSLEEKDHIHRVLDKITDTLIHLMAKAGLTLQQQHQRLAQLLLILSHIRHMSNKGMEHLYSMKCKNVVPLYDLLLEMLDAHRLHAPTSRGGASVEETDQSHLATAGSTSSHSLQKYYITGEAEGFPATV
Sequence of Peroxisome proliferator-activated receptor gamma (Homo sapiens) (P37231 whole entry, looked up): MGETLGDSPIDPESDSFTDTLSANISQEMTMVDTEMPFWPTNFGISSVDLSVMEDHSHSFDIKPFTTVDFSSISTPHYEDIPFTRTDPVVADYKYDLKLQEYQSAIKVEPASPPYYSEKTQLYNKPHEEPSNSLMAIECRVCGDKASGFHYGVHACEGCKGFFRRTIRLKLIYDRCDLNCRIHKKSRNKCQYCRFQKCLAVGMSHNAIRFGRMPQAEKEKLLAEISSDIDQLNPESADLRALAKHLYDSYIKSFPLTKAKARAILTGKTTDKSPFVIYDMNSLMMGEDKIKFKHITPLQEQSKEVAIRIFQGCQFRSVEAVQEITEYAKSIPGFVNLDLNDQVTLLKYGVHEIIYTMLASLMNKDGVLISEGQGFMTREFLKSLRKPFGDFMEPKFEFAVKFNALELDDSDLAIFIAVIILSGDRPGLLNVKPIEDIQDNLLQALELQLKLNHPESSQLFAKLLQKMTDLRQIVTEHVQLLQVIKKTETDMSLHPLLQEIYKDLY

Turning to `N=C(N)c1ccc(/C=C/c2ccc(C(=N)N)cc2O)cc1`, the Potency entry in assay [1], in [2], in [3], in [4], in assay [5] and in assay [6] was “inactive” in each case. Besides, the Potency result (in assay [7]; in [8]; with Aromatase (Homo sapiens); in assay [9]; in [10]; in [11]) was “inactive” each time.

As for `NC[C@@H]1CC[C@@H](N)[C@@H](O[C@H]2[C@H](O)[C@@H](O[C@H]3O[C@H](CO)[C@@H](O)[C@H](N)[C@H]3O)[C@H](N)C[C@@H]2N)O1`, the Potency entry in assay [1], in assay [2], in assay [3], in [4], in assay [5] and in [7] was “inactive” each time. Besides, the Potency entry (in assay [8]; with Aromatase (Homo sapiens); in assay [9]; in [12]; in [10]; in [11]) was “inactive” in each case. The Potency in [6] is 11.9 µM (active).

Regarding `CCC(O)c1ccccc1` (stereo unspecified), the Potency result in assay [13], in assay [3], in assay [5], in [6], in assay [7] and in [8] was “inactive” each time. The Potency result (in the assay with Aromatase (Homo sapiens); in [9]; in assay [10]) was “inactive” in each case.

Take `CNC(=O)C[C@@H](N)C(=O)N[C@@H](C(=O)N[C@@H]1C(=O)N2[C@@H]1SC(C)(C)[C@@H]2C(=O)O)c1ccc(O)cc1`: the Potency entry in assay [13], in assay [3], in assay [4], in assay [5], in assay [6] and in assay [7] was “inactive” each time. Besides, the Potency entry (in assay [8]; with Aromatase (Homo sapiens); in assay [9]; in [12]; in assay [10]; in assay [11]) was “inactive” each time.

For `OCC1(CO)COC(C(Cl)(Cl)Cl)OC1`, the Potency result in [1], in assay [2], in assay [3], in [4], in assay [5] and in assay [6] was “inactive” throughout. Moreover, the Potency entry (in assay [7]; in assay [8]; with Aromatase (Homo sapiens); in assay [9]; in assay [12]; in assay [10]) was “inactive” each time. In addition, the Potency result in [11] was “inactive”.

`COc1ccc(/C=N/NC(=O)c2ccncc2)c(C(=O)O)c1OC`: the Potency entry in assay [1], in [2], in assay [3], in assay [4], in assay [5] and in [6] was “inactive” throughout. For the same compound, the Potency result (in assay [7]; in assay [8]; with Aromatase (Homo sapiens); in [9]; in [10]; in assay [11]) was “inactive” each time. Also, in [12], the Potency is 11.9 µM (active).

As to `CO/N=C(\C(=O)N[C@@H]1C(=O)N2C(C(=O)[O-])=C(C[n+]3cccc4c3CCC4)CS[C@H]12)c1csc(N)n1`, the Potency result in assay [1], in [2], in [3], in assay [4], in [5] and in assay [6] was “inactive” throughout. In addition, the Potency entry (in assay [7]; in [8]; in the assay with Aromatase (Homo sapiens); in assay [9]; in assay [12]; in [10]) was “inactive” throughout.

For the compound `CC1(C)S[C@@H]2[C@H](N3C(=O)C(c4ccccc4)NC3(C)C)C(=O)N2[C@H]1C(=O)O` (stereo partly specified), the Potency entry in assay [1], in assay [2], in assay [3], in [4], in assay [5] and in assay [6] was “inactive” throughout. Moreover, the Potency entry (in [7]; in assay [8]; with Aromatase (Homo sapiens); in assay [9]; in [12]; in assay [11]) was “inactive” in each case.

Take `NC(N)=NCc1cccc(I)c1`: the Potency entry in assay [13], in [2], in assay [3], in assay [4], in assay [5] and in assay [8] was “inactive” throughout. Further, the Potency entry (with Aromatase (Homo sapiens); in assay [9]; in assay [12]; in assay [10]; in assay [11]) was “inactive” each time. Besides, the Potency in assay [7] is 21.1 µM (active) and 11.9 µM (active).

For the compound `NC(=O)[C@@H]1CCCN1C(=O)[C@H](Cc1cnc[nH]1)NC(=O)[C@@H]1CCC(=O)N1`, the Potency entry in assay [1], in [2], in assay [3], in [4], in [5] and in assay [6] was “inactive” throughout. Moreover, the Potency entry (in assay [7]; in assay [8]; in the assay with Aromatase (Homo sapiens); in assay [9]; in [12]; in assay [10]) was “inactive” in each case. Further, in assay [11], the Potency entry was “inactive”.

For the compound `CC(C)(O/N=C(\C(=O)N[C@@H]1C(=O)N2C(C(=O)[O-])=C(C[n+]3ccccc3)CS[C@H]12)c1csc(N)n1)C(=O)O`, the Potency entry in [13], in assay [2], in [3], in [5], in assay [6] and in assay [7] was “inactive” throughout. Besides, the Potency result (in assay [8]; with Aromatase (Homo sapiens); in assay [9]) was “inactive” in each case.

`CO[C@H]1C[C@H](O[C@H]2[C@H](C)[C@@H](O[C@@H]3O[C@H](C)C[C@H](N(C)C)[C@H]3O)[C@@H](C)C[C@]3(CO3)C(=O)[C@H](C)[C@@H](O)[C@@H](C)[C@@H](C)OC(=O)[C@@H]2C)O[C@@H](C)[C@@H]1O`: the Potency entry in [1], in assay [2], in [3], in assay [4], in assay [5] and in assay [6] was “inactive” in each case. Besides, the Potency entry (in assay [7]; in assay [8]; in the assay with Aromatase (Homo sapiens); in assay [9]; in assay [12]; in assay [10]) was “inactive” in each case. Also, the Potency entry in [11] is “inactive”.

For the compound `O=C1[O][Bi][O]c2ccccc21`, the Potency entry in assay [13], in assay [2], in assay [3], in [4], in [5] and in assay [6] was “inactive” each time. For the same compound, the Potency result (in [7]; in [8]; with Aromatase (Homo sapiens); in assay [9]; in [10]) was “inactive” throughout.

On to `CC(C)(S)C(=O)N[C@@H](CS)C(=O)O`, for which the Potency entry (in assay [13]; in assay [4]; in assay [8]; with Aromatase (Homo sapiens); in assay [9]; in [11]) was “inactive” throughout.

For `CC(C)[N+]1(C)[C@@H]2CC[C@H]1CC(OC(=O)C(CO)c1ccccc1)C2` (stereo partly specified), the Potency result in [13], in assay [2], in assay [3], in [4], in assay [5] and in assay [7] was “inactive” each time. For the same compound, the Potency result in assay [8], in assay [9], in assay [10] and in [11] was “inactive” each time. For the same compound, the Potency in assay [6] is 26.6 µM (active) and inactive.
